MRP-1 activ = activates MRP-1 | H69AR cells + doxorubicin, viability rescue, CellTiter-Glo | viability increase, % at 10 µM | hit rate 0.61% among 140,000 | AID 799;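 active = viability gain under doxorubicin at or above a set limit, the compound median plus 3 SD, cut at about 4.7% in these data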;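 also: MRP-1 overexpressing cells given doxorubicin 25 µM after compound pretreatment; 18-22 h compound pretreatment then 72 h with doxorubicin before readout; 0% = doxorubicin-only wells and 100% = vehicle-treated cells without doxorubicin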
LYP inh 2 = blocks human PTPN22 phosphatase activity | Q9Y2R2 | hit rate 0.21% among 96,000 | recombinant LYP catalytic domain, DiFMUP fluorescence | AID 640 | inhibition, % at 2 µM;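 active = inhibition at 2 µM at or above a set limit, the screen mean plus 3 SD, cut at about 24% in these data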;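 also: 0% = DMSO with enzyme and 100% = enzyme fully blocked by orthovanadate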
Target sequence (Q9Y2R2 whole entry, looked up, the tested form may be a part): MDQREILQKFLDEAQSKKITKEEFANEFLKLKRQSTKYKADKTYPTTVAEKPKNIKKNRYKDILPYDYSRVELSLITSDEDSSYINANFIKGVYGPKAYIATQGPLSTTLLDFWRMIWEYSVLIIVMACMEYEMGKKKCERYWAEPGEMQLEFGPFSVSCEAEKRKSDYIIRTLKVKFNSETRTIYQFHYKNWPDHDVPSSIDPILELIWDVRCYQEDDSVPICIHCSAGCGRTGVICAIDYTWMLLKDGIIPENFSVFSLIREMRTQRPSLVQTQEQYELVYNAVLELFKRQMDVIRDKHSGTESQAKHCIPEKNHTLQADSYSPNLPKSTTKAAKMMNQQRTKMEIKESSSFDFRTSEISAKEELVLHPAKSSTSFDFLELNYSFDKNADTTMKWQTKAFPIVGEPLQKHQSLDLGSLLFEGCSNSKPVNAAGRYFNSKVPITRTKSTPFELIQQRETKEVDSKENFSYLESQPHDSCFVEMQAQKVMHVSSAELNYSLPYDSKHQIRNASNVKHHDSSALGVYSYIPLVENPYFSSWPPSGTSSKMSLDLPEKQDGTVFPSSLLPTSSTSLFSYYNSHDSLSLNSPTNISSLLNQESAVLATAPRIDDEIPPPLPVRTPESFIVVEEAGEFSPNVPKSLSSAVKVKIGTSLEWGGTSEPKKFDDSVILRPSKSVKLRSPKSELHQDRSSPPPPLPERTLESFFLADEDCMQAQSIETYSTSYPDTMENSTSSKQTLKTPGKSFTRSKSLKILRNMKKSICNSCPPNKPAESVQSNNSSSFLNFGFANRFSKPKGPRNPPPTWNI
MRP resist rev = MRP-mediated drug resistance reversal. differential viability (reversal), % at 10 µM. hit rate 0.04% among 85,000. H69AR cells + 2 uM doxorubicin, CellTiter-Glo, 72 h;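 active = viability drop by adding the cancer drug above about 55%, with treated viability meeting a 40% cutoff, limit read from the data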;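 also: viability without doxorubicin minus viability with 2 µM doxorubicin for each compound; larger differential means the compound sensitizes cells more to doxorubicin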
PTPN22 act = LYP (human) phosphatase activation. AID 697. activation, % at 2 µM. Q9Y2R2. recombinant LYP, DiFMUP fluorescence; 0 = plate median, 100 = signal doubled. hit rate 0.11% among 96,000;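 active = activation at 2 µM above a set limit, the mean plus 5 SD, cut at about 37% in these data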
PLAP act = activators of human placental alkaline phosphatase; P05187; purified PLAP enzyme, luminescent substrate read-out; active compounds read high; activation fold at 20 µM; hit rate 1.2% among 96,000; AID 696; in the data active = activation fold above about 2
FAK blocker = blocks human focal adhesion kinase activity. Q05397. biochemical FAK kinase activity assay. inhibition, %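 (tested at 7 µM)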. hit rate 0.84% among 97,000; in the data active = inhibition above about 19%;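 also: 0% = DMSO and 100% = reference compound high control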
* hit, by the source's call; nt = not tested or not shown. Sampled rows, rich in hits. Any-hit rate of the full collection: about 2.2%.

SMILES	MRP-1 activ	LYP inh 2	MRP resist rev	PTPN22 act	PLAP act	FAK blocker
COc1ccccc1NC(=O)c1ccc(NC(=O)COC(=O)CCC2CCCC2)cc1	2.2	nt	nt	nt	nt	nt
Cc1cccc(S(=O)(=O)NCCC(=O)OCC(=O)Nc2ccc(C#N)cc2)c1	-0.7	nt	nt	nt	nt	nt
Cn1cnnc1SCC(=O)Nc1ccc2nc(SCc3ccccc3F)sc2c1	-0.9	-4.1	32.5	6.7	2*	3.3
COCCNC(=O)c1ccc2c(=O)n(Cc3ccco3)c(SCC(=O)NC3CCCC3)nc2c1	-3.8	-0.3	13.4	-2.2	2.2*	-1.5
COc1cc(C(=O)Oc2c(CN3CCOCC3)cc(Cl)c3cccnc23)cc(OC)c1OC	-5.6	6.9	0.4	-9.5	2*	4.2
O=C(Oc1c(Cl)cc(Cl)c2cccnc12)c1ccco1	-1.1	-7.3	-17.6	4.4	2.1*	1.2
COc1cccc(-c2csc(NC(=O)Oc3ccccc3)n2)c1	7.5*	1.6	nt	0.5	1.1	-0.4
C/C(N)=C(/C#N)C(=O)COC(=O)c1ccncc1	-0.9	-1.6	-2.6	0.1	2.3*	10.3
O=C(CSc1ncn[nH]1)Nc1ccc(Br)cc1F	7.0*	-1.0	-9.9	-1.1	1.3	9.6
CC1(C)C(C=C(Cl)Cl)C1C(=O)Nc1ccc([N+](=O)[O-])cc1 (stereo not given)	-6.0	nt	nt	nt	nt	nt
CCC(c1nnc(SCC(=O)Nc2ccc(C(=O)Nc3ccccc3OC)cc2)o1)N(C)C (stereo not given)	-0.4	13.5	-1.7	-16.4	2.3*	-4.4
O=C(COc1cccnc1[N+](=O)[O-])Nc1ccccc1Sc1ccccc1	-0.1	nt	nt	nt	nt	nt
Cc1nc2c(ccc3nc(NC(=O)C(c4ccccc4)c4ccccc4)sc32)s1	15.5*	nt	nt	nt	nt	nt
Cc1c(C(=O)N/N=C/c2cccs2)nc2ccccn12	1.1	nt	nt	nt	nt	nt
CC(=O)C1C(c2ccc(Br)cc2)C2C(C)=NN=C2CC1(C)O (stereo not given)	0.0	nt	nt	nt	nt	nt
Cc1c(NC(=O)c2ccccc2NS(=O)(=O)c2ccc(Br)cc2)c(=O)n(-c2ccccc2)n1C	5.3*	7.0	-10.4	-7.1	1.6	-2.5
Cc1cccc(Nc2nnc(SCC(=O)Nc3cccnc3Cl)s2)c1	8.1*	nt	nt	nt	nt	nt
CC(C)(C)c1ccc(OCCNC(=O)c2ncn[nH]2)cc1	-0.4	5.7	nt	-5.1	2.7*	0.4
COc1ccc(C2c3c(-c4ccccc4O)n[nH]c3C(=O)N2CCc2ccc(OC)c(OC)c2)cc1 (stereo not given)	-4.2	4.5	43.2	-6.8	2.8*	3.8
O=C(Nc1nnc(COc2ccc(Cl)cc2)s1)c1ccc([N+](=O)[O-])cc1	-0.6	24.5*	nt	-22.4	1.1	-0.4
COc1ccccc1NS(=O)(=O)c1cc(NC(=O)c2ccc(Cl)nc2)ccc1Cl	-2.8	nt	nt	nt	nt	nt
COc1ccc(C2CC3(CC(C)(C)NC(SC)=N3)Oc3cc(O)cc(C)c32)cc1 (stereo not given)	-4.4	nt	nt	nt	nt	nt
CCCOc1ccccc1NC(=O)c1ccc(N)cc1	-0.1	3.1	-2.7	0.5	0.7	2.9
C/C(N)=C(/C#N)C(=O)COC(=O)CCS(=O)(=O)c1ccccc1	-2.0	-1.9	nt	4.9	1.3	-0.7
CCCCNC(=O)Nc1nnc(-c2ccccc2)o1	-0.8	-7.5	-7.8	5.7	2.1*	1.4
SMILES	MRP-1 activ	LYP inh 2	MRP resist rev	PTPN22 act	PLAP act	FAK blocker
Cn1cc(Br)c(C(=O)NNC(=O)c2ccc(Br)cc2)n1	7.6*	nt	nt	nt	nt	nt
CCOC(=O)c1cnc(Nc2nc3ccccc3o2)nc1C	-2.0	6.5	2.6	-3.7	2.8*	-1.0
Cc1nc2cc(NC(=O)Nc3nccs3)ccc2n1C	-0.5	-10.8	2.3	10.0	2*	0.8
CCn1c(SCC(=O)Nc2oc(-c3ccccc3)c(-c3ccccc3)c2C#N)nnc1-c1cc(OC)cc(OC)c1	0.9	-1.5	32.2	0.8	2.2*	-2.1
CCN(CC)CCNc1nc2c(c(=O)[nH]c(=O)n2C)n1CC(O)COc1ccc(Cl)cc1Cl (stereo not given)	-0.8	0.3	-0.8	-2.7	2*	-6.2
C=CCn1cc(/C=N\NC(=O)c2cc3c(ccc4ccccc43)o2)c2ccccc21	-4.0	-1.9	nt	-0.2	1.1	1.6
OC(c1ccccc1)c1cccnc1 (stereo not given)	-2.8	nt	nt	nt	nt	nt
CCOC(=O)/C=C/C(=O)Nc1ccccc1C(=O)NC1CCCCC1	-3.9	nt	nt	nt	nt	nt
O=C(Nc1ccc(Cl)c(Cl)c1)Nc1cc(C(=O)NC2CC2)ccc1Cl	2.3	nt	nt	nt	nt	nt
O=[N+]([O-])c1ccc(C2Oc3ccccc3C3CC(c4ccccc4)=NN32)s1 (stereo not given)	-4.6	nt	nt	nt	nt	nt
N#Cc1ccc(NC(=O)COC(=O)CSc2nnc(-c3ccc(Cl)cc3)o2)cc1	4.0	nt	nt	nt	nt	nt
CCOc1ccc(-c2nc(C#N)c(N3CCN(C)CC3)o2)cc1	0.9	14.4	11.5	-15.0	1.2	-1.7
CC(CC(=O)Nc1nncs1)c1ccccc1 (stereo not given)	1.1	-1.0	-25.0	0.5	nt	1.1
COc1cccc(C(=O)Nc2ccc(F)c(F)c2F)c1	1.8	-6.9	4.8	10.1	0.8	1.5
CCc1ccc(C(=O)COC(=O)CCc2nc3ccccc3c(=O)[nH]2)cc1	0.9	nt	nt	nt	nt	nt
Cc1sc2nc(COC(=O)CNC(=O)c3ccc(C(C)(C)C)cc3)[nH]c(=O)c2c1C	-0.9	nt	nt	nt	nt	nt
C=CCNC(=O)/C(C#N)=C\c1cc(Cl)c(OCC)c(OC)c1	-4.5	nt	nt	nt	nt	nt
COc1ccc(NC(=O)COC(=O)CCCc2c[nH]c3ccccc23)cc1OC	-2.1	9.1	5.5	-7.3	0.9	-0.7
CC(C)c1nnc(NC(=O)CSc2ncn[nH]2)s1	4.8*	9.6	-9.1	-10.6	1.5	6.8
Cc1oc2c(c1C(=O)c1ccc(Cl)cc1)C(=O)C(=O)c1ccccc1-2	-2.5	2.4	nt	2.4	1.1	15.9
Cc1cccc(NC(=O)CSc2nc(-c3ccccc3)c(C#N)c(=O)[nH]2)c1C	9.1*	10.2	nt	-5.3	1.2	-13.1
COc1ccc(-c2n[nH]c(=S)n2C2CCCCC2)cc1	-1.6	-5.2	9.3	4.1	2*	1.6
COC(=O)c1ccc(CSc2nc3c(cnn3-c3ccc(C)cc3)c(=O)[nH]2)o1	-7.3	2.3	-10.2	-1.3	nt	0.7
CC(Oc1cc(Cl)ccc1Cl)C(=O)N/N=C\c1ccnn1C (stereo not given)	-1.3	nt	nt	nt	nt	nt
CCc1nnc(NS(=O)(=O)c2ccc(NC(=S)NC(=O)/C=C/c3ccc(C(C)C)cc3)cc2)s1	-0.4	33.4*	nt	-30.9	1.4	16.7
Cc1cc(C)cc(NC(=O)c2oc3ccccc3c2COc2ccccc2)c1	5.2*	nt	nt	nt	nt	nt
COc1ccc(NC(=S)NNC(=O)Cn2nc([N+](=O)[O-])cc2C)cc1	0.1	-2.2	nt	7.8	2.2*	-5.1

Compound activity deposited in PubChem by several laboratories.
